Article PMC7862700, “An all-to-all approach to the identification of sequence-specific readers for epigenetic DNA modifications on cytosine”

Tests used:
Assay in all cases: DAPPL (digital affinity profiling via proximity ligation, sequencing); 10 mM Tris-HCl pH 7.5, 50 mM NaCl, 1 mM DTT, 4% glycerol, room temperature, 30 min; GST-TFs on glutathione beads, 16-mer random dsDNA library, 0.1% formaldehyde crosslink after washing; high values mean tight binding
FEV = biological target: T1, FEV (Homo sapiens, UniProt Q99581 1-238); conditions: protein: recombinant; tags: N-terminal GST; dsDNA, one strand shown
T1 sequence: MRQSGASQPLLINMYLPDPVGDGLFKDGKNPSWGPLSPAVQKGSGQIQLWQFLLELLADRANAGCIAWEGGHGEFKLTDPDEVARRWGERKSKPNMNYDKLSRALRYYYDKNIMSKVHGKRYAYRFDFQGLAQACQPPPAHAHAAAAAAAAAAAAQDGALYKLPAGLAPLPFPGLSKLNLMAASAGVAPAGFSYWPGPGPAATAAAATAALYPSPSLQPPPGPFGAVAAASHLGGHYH
In short: (§1)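 Binding signal is each hexamer's read frequency for a factor divided by its frequency in the tag-only sample. The factors were GST-fused human transcription factors from yeast, captured on glutathione beads, DNA-barcoded and pooled with that sample. Pools were incubated with 200 nmole of a random double-stranded 16-mer DNA library in Tris/NaCl/DTT/glycerol buffer at room temperature for 30 min, then washed, crosslinked with 0.1% formaldehyde, proximity-ligated with BsaI/T4 ligase (1 h, 37 °C), PCR-amplified and sequenced on an Illumina NextSeq500.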

ETV5 = ETV5 (Homo sapiens, UniProt P41161 1-510); conditions: protein: recombinant; tags: N-terminal GST; dsDNA, one strand shown
Sequence of ETV5 (P41161 whole entry): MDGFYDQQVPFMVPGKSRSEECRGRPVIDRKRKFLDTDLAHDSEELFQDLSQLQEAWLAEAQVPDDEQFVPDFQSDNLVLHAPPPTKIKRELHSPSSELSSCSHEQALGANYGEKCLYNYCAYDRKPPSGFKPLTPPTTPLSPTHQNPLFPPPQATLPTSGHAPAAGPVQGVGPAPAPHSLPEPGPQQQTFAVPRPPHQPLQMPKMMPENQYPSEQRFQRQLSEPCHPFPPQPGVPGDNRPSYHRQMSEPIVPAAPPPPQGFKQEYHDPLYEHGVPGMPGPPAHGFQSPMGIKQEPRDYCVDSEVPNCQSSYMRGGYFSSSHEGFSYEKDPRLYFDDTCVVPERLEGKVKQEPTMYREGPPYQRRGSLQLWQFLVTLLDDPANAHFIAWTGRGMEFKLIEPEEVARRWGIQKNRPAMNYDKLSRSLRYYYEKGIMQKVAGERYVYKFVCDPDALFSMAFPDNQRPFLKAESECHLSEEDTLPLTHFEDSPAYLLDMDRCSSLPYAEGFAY
In short: as §1

HSF1 = HSF1 (Homo sapiens, UniProt Q00613 1-529); conditions: protein: recombinant; tags: N-terminal GST; chain copies: 3; dsDNA, one strand shown
Sequence of HSF1 (Q00613 whole entry): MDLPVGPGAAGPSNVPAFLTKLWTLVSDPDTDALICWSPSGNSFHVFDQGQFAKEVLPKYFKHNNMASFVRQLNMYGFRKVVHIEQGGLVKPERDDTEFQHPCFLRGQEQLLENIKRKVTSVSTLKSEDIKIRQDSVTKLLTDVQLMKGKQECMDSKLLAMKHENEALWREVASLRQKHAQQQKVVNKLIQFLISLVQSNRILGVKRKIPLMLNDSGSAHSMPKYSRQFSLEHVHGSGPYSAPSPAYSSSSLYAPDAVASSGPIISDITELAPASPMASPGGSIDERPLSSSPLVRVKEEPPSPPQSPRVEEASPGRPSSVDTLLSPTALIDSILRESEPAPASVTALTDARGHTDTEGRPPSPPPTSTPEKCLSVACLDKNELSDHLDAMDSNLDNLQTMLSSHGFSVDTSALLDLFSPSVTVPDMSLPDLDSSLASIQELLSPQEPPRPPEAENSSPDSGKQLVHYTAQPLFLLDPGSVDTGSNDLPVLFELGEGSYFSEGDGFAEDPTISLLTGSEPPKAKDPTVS
In short: as §1

SPIC = biological target: T2, SPIC (Homo sapiens, UniProt Q8N5J4 1-248); conditions: protein: recombinant; tags: N-terminal GST; dsDNA, one strand shown
T2 sequence: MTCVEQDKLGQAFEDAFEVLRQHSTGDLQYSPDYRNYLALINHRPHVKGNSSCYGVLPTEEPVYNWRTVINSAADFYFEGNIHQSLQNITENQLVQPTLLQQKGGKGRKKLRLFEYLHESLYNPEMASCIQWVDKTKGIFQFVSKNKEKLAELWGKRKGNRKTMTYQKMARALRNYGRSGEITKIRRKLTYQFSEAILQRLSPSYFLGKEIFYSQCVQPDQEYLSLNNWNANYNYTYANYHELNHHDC
In short: as §1

ELF4 = ELF4 (Homo sapiens, UniProt Q99607 1-663); conditions: protein: recombinant; tags: N-terminal GST; dsDNA, one strand shown
Sequence of ELF4 (Q99607 whole entry): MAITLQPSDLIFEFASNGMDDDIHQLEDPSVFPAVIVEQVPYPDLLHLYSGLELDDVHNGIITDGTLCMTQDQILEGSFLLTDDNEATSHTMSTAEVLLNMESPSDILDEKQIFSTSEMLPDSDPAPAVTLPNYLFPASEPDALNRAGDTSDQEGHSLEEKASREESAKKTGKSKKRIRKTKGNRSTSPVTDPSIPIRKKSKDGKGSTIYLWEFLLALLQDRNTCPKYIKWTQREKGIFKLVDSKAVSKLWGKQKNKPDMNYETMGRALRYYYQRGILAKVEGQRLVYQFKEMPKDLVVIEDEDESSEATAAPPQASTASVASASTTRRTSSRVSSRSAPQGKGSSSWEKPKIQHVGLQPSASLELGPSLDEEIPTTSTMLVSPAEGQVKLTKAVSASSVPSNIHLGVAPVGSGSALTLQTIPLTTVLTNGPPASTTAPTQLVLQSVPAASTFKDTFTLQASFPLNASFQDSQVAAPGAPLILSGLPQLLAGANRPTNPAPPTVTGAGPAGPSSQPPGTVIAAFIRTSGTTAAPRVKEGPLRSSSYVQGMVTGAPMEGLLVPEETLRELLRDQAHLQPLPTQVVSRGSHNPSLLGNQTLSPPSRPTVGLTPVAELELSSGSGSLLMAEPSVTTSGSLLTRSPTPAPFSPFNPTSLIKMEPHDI
In short: as §1

ELK4 = biological target: T3, ELK4 (Homo sapiens, UniProt P28324-2 1-405); conditions: protein: recombinant; tags: N-terminal GST; dsDNA, one strand shown
T3 sequence: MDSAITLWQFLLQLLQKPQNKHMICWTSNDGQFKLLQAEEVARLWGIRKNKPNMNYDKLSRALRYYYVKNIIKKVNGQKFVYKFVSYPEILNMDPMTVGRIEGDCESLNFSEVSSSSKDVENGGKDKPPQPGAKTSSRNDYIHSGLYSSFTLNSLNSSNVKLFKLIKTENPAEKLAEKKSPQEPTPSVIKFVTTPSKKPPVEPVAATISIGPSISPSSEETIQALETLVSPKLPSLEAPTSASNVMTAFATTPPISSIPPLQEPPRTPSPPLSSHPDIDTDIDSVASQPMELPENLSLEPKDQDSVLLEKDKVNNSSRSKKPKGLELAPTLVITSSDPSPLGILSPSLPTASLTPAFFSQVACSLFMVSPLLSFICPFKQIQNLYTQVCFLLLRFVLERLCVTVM
In short: as §1

ETV2 = biological target: T4, ETV2 (Homo sapiens, UniProt O00321 1-342); conditions: protein: recombinant; tags: N-terminal GST; dsDNA, one strand shown
T4 sequence: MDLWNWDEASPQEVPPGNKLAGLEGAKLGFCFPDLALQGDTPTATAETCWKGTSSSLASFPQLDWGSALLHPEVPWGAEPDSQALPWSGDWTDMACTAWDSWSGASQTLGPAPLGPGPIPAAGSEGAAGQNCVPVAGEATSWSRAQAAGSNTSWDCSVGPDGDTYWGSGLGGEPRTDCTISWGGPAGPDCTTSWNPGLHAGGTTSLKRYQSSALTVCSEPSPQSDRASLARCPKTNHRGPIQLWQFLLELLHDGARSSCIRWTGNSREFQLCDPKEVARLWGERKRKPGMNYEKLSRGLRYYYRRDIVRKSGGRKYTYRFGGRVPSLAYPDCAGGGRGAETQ
In short: as §1

ELF3 = biological target: T5, ELF3 (Homo sapiens, UniProt P78545 1-371); conditions: protein: recombinant; tags: N-terminal GST; dsDNA, one strand shown
T5 sequence: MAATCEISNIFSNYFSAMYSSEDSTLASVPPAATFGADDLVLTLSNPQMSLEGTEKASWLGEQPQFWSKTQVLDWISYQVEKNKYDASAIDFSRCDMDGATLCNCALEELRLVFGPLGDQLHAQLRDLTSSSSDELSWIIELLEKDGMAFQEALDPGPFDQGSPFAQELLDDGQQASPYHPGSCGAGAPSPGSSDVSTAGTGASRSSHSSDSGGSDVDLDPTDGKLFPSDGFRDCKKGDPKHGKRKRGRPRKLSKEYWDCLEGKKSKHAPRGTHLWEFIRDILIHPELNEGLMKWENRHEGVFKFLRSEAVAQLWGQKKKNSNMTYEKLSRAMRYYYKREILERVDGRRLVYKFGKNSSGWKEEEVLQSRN
In short: as §1

CRX = CRX (Homo sapiens, UniProt O43186 1-299); conditions: protein: recombinant; tags: N-terminal GST; dsDNA, one strand shown
Sequence of CRX (O43186 whole entry): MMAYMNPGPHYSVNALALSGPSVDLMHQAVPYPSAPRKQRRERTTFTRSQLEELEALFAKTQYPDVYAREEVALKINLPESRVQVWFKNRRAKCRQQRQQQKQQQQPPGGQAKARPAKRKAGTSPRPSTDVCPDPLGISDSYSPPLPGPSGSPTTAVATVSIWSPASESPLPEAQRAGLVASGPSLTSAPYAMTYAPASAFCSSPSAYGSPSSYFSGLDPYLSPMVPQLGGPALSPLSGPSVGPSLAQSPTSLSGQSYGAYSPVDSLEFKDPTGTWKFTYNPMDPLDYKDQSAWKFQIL
In short: as §1

For GACATT, the binding signal (FEV) was 1.13 fold enrichment (6-mer frequency, TF over GST control), the binding signal (ETV5) was 1.17 fold enrichment (6-mer frequency, TF over GST control) and the binding signal (HSF1) was 1.09 fold enrichment (6-mer frequency, TF over GST control). For the same sequence, the binding signal (SPIC) was 1.12 fold enrichment (6-mer frequency, TF over GST control), the binding signal (ELF4) was 1.14 fold enrichment (6-mer frequency, TF over GST control) and the binding signal (ELK4) was 1.1 fold enrichment (6-mer frequency, TF over GST control). For the same sequence, the binding signal (ETV2) was 1.13 fold enrichment (6-mer frequency, TF over GST control), the binding signal (ELF3) was 1.16 fold enrichment (6-mer frequency, TF over GST control) and the binding signal (CRX) was 1.01 fold enrichment (6-mer frequency, TF over GST control).
